Active and inactive are the calls of the source.
How the values were obtained:
[1] = compound effects on lung adenocarcinoma cell viability – A549, calcein-AM fluorescence, 48 h, basal, profiling panel (AID 1162); conditions: higher = more signal
[2] = compound effects on differentiated 3T3-L1 adipocyte viability – cell-based, 3T3-L1 adipocytes, calcein-AM fluorescence, 48 h, basal, profiling panel (AID 1163); conditions: 3T3-L1 adipocytes viability, higher = more signal
[3] = compound effects on hepatocellular carcinoma cell viability – HepG2, calcein-AM fluorescence, 48 h, basal, profiling panel (AID 1164); conditions: higher = more signal
[4] = compound effects on multiple myeloma cell viability – MM1S, calcein-AM fluorescence, 48 h, basal, profiling panel (AID 1165); conditions: higher = more signal
[5] = calcein-AM signal in unstimulated myeloma cells – cell-based, calcein-AM fluorescence, 48 h, PK04 Diversity Set, profiling panel (AID 1166); conditions: RPMI8226 myeloma viability, higher = more signal;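 further: cells grown under basal conditions without added stimulus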
[6] = JC-1 mitochondrial signal, unstimulated HepG2 cells – cell-based, JC-1 fluorescence, 24 h, 100 nL compound, profiling panel (AID 1167); conditions: HepG2 mitochondrial potential, higher = more signal
[7] = JC-1 mitochondrial signal, unstimulated adipocytes – cell-based, JC-1 fluorescence, 3T3-L1 adipocytes, 24 h, 100 nL compound, profiling panel (AID 1168); conditions: JC-1 mitochondrial fluorescence, higher = more signal, called active from +8 up or from −8 down
[8] = JC-1 mitochondrial signal, unstimulated myeloma cells – cell-based, JC-1 fluorescence, RPMI8226, 24 h, 100 nL compound, profiling panel (AID 1169); conditions: JC-1 mitochondrial potential fluorescence, higher = more signal
[9] = JC-1 mitochondrial signal, unstimulated MM1S myeloma – cell-based, JC-1 fluorescence, 24 h, 100 nL compound, profiling panel (AID 1170); conditions: MM1S mitochondrial potential, higher = more signal
[10] = resazurin metabolic signal in A549 cells – cell-based, resazurin fluorescence, 24 h, PK04 Diversity Set, profiling panel (AID 1171); conditions: A549 viability, higher = more signal, called active from +8 up or from −8 down
Further: test concentration not given here.

| SMILES | z-score [1] | z-score [2] | z-score [3] | z-score [4] | z-score [5] | z-score [6] | z-score [7] | z-score [8] | z-score [9] | z-score [10] |
| --- | --- | --- | --- | --- | --- | --- | --- | --- | --- | --- |
| COc1ccc([Si](C)(C)[C@@H]2[C@@H](CC(=O)N(CCO)Cc3ccccc3)O[C@]3(C(=O)N(Cc4cccc(N5CCCCC5=O)c4)c4ccccc43)[C@H]2C)cc1 | -1.2 | 0.579 | -2.56 | -1.43 | -3.89 | 0.56 | 1.15 (inactive) | -0.654 | -1.26 | -1.6 (inactive) |
| COc1cccc(C)c1NC(=O)O[C@H]1[C@H](OC(=O)Nc2ccccc2-c2ccccc2)[C@H](OC(=O)Nc2ccccc2-c2ccccc2)[C@@H](OC)O[C@@H]1CO | -0.889 | 0.328 | 0.56 | -0.632 | -2.77 | -0.214 | 1.33 (inactive) | 0.198 | 0.143 | -1.11 (inactive) |
| CCOC(=O)C[C@H]1[C@H](OC(=O)c2ccc(C(=O)c3ccccc3)cc2)[C@@H](NC(=O)C2CCCCC2)c2cc(OCCCO)ccc2N1C(=O)c1ccc2ccccc2n1 | 0.123 | 0.347 | 2.23 | -0.436 | 1.31 | 1.9 | 1.45 (inactive) | 0.592 | -0.543 | -0.0397 (inactive) |
| CCCC1(C(=O)OC)C=C2C(=C(C)C(=O)C2C)CN1 (stereo not given) | -1.48 | -1.07 | -0.806 | -0.44 | -1.03 | -1.96 | -1.16 (inactive) | -0.0212 | -0.974 | -0.727 (inactive) |
| CCCNC(=O)[C@@]1(Sc2ccc(C)cc2)CC(=O)N(C2Cc3ccccc3C2)[C@@H]1c1ccc(CO)cc1I | 0.877 | 0.331 | 0.544 | -1.54 | -1.85 | -0.574 | -0.0979 (inactive) | -0.778 | -0.987 | 0.309 (inactive) |
| C=CCN1Cc2ccccc2[C@@H]2OC(c3ccc(OCCCO)cc3)=N[C@]2(CC=C)C1=O | -0.546 | 1.44 | 0.274 | -2.62 | -2.83 | 0.752 | 0.0517 (inactive) | -1.09 | 0.278 | 0.0576 (inactive) |
| CCCCN1CC=CC23O[C@@H]4/C=C\CCC(C)OC(=O)C4[C@H]2C(=O)N(CCCO)[C@@H]3C1=O (stereo not given in full) | -0.615 | 1.57 | -0.241 | 1.04 | -0.386 | -0.534 | 0.276 (inactive) | 0.635 | 0.71 | -0.523 (inactive) |
| COCC(=C=CC[C@H](O)c1ccc(OCCO)cc1)CCO | 1.06 | 0.156 | -0.587 | -1.28 | 0.231 | -0.255 | -0.597 (inactive) | 0.854 | 0.464 | 1.01 (inactive) |
| CC(C)C(CO)N1C(=O)[C@@H]2C3C(=O)OCCC/C=C\[C@H]3OC23C=CCN(c2ccc4ccccc4c2)C(=O)[C@@H]13 (stereo not given in full) | -0.0401 | -0.0738 | -0.131 | 0.292 | 0.457 | -0.0404 | -0.0718 (inactive) | 0.0134 | -0.332 | -0.525 (inactive) |
| C=CCNC(=O)[C@@H]1[C@H]2C(=O)O[C@H](c3ccccc3)[C@H](c3ccccc3)N2[C@H](c2ccc(OCCO)cc2)[C@@]12C(=O)N(C(=O)OCCOC)c1ccc(C#Cc3ccc(OC)cc3)cc12 | -0.528 | 0.786 | -0.834 | -0.845 | -1.32 | -0.638 | 0.8 (inactive) | -0.813 | -0.82 | 0.927 (inactive) |
| C=CC[C@]1(C(=O)N2CCCCC2)N=C(c2ccc(OCCCO)cc2)O[C@H]1c1ccccc1CN=[N+]=[N-] | -0.416 | 0.132 | 0.61 | -1.11 | -1.15 | 0.574 | 0.32 (inactive) | -1.31 | -0.576 | 0.482 (inactive) |
| O=C1C[C@]2(c3ccc([N+](=O)[O-])cc3)C(=O)N(C3CC3)c3cc(CO)ccc3[C@H]2N1CC12CC3CC(CC(C3)C1)C2 | 0.207 | 0.368 | -0.67 | 0.352 | -0.947 | -0.148 | -0.837 (inactive) | 0.787 | -1.1 | -0.452 (inactive) |
| CC(C)N1CC=CC23O[C@@H]4C=CCCOC(=O)C4[C@H]2C(=O)N(CCCO)[C@@H]3C1=O (stereo not given in full) | -0.726 | 1.36 | 0.292 | 0.756 | -0.457 | -0.568 | 0.128 (inactive) | -0.303 | -0.438 | 0.446 (inactive) |
| COc1ccc(C(=O)Nc2ccc(CN3C(=O)[C@]4(O[C@H](CC(=O)N5Cc6ccccc6C[C@H]5CO)[C@@H]([Si](C)(C)c5ccc(OC)cc5)[C@@H]4C)c4ccccc43)cc2)cc1 | -0.513 | 1.56 | 0.349 | -1.6 | -0.786 | 0.705 | -0.212 (inactive) | -0.7 | -0.911 | -1.96 (inactive) |
| CCCCC=C[C@@H](NC(=O)OCc1ccccc1Cl)c1ccccc1 | -1.28 | -1.2 | -0.661 | -0.919 | -0.871 | 0.359 | -0.337 (inactive) | -0.623 | -1.03 | 0.297 (inactive) |
| [N-]=[N+]=NCc1ccccc1C[C@@]1(C(N)=O)N=C(c2ccc(OCCCO)cc2)O[C@@H]1c1ccccc1 | -0.914 | 0.0779 | -1.94 | -3.04 | -2.88 | -0.864 | -0.262 (inactive) | -1.22 | -0.301 | -1.08 (inactive) |
| C=CCC(OC(C)=O)[C@@H]1[C@@H](N(Cc2ccc(-c3cccc(C(F)(F)F)c3)o2)C(=O)Cc2ccc(OC)cc2)c2cc(OCCCO)ccc2N1C(=O)c1ccc(-c2ccccc2)cc1 (stereo not given in full) | 0.095 | 0.647 | 0.926 | -0.681 | -1.93 | 3.55 | -0.645 (inactive) | 0.498 | 0.504 | -1.71 (inactive) |
| COC(=O)[C@@]1(Cc2ccccc2)[C@H]2c3cc(C(=O)N(C)C)n(Cc4ccc(C)o4)c3C[C@H]2CN1C(=O)c1ccccc1 | -2.02 | 0.827 | -0.735 | -1.01 | -3.69 | 0.598 | -2.61 (inactive) | -0.951 | -1.88 | -1.42 (inactive) |
| COC(=O)C1=CC(CCCO)=CC(c2cccs2)N(C)C=C1C(=O)OC (stereo not given) | -0.253 | 0.483 | -0.818 | 0.347 | 0.959 | -0.386 | -0.195 (inactive) | -0.294 | 0.549 | -0.28 (inactive) |
| OCCCC1=CC(c2ccc(CN3CCCC3)cc2)N(Cc2cc3c(cc2Br)OCO3)CC1 (stereo not given) | -0.8 | 1.07 | 0.552 | -2.99 | 0.866 | 1.72 | -0.261 (inactive) | 0.406 | 0.0254 | 0.731 (inactive) |
| COC(=O)C1=CC(CCCO)=CC(c2ccc(CN3CCCC3)cc2)N(Cc2cccc(OC(F)(F)F)c2)C=C1C(=O)OC (stereo not given) | 0.589 | -0.0684 | 1.34 | 1.04 | -0.413 | 3.57 | 0.395 (inactive) | 0.121 | 0.593 | -1.16 (inactive) |

Reference: PubChem BioAssay
